Shown is part of a subset that was picked to be rich in hits.
PD-1 reversal – activators reversing PD-1 mediated T-cell inhibition, primary screen, luminescence, primary human CD4 T cells, PD-L1 beads; CellTiter-Glo 96 h; activation, % (concentration not given with the values); 29,000 tested, under 10 active; call rule not given here;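 further: 0% = median vehicle wells and 100% = positive control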
NOMO-1 viab – NOMO-1 AML cell viability reduction, primary screen, STK33 inhibitor project, CellTiter-Glo luminescence; NOMO-1 AML viability, 72 h; inhibition, % (no concentration beside the values); 37,000 compounds, 7.5% hits; in the data active means inhibition above about 80%
STK33 kin inh – STK33 kinase inhibitors, primary screen, biochemical, luminescence, ADP-Glo, MBP substrate; Serine/threonine-protein kinase 33 (Homo sapiens), Q9BYT3; inhibition, % at 12.5 µM; 27,000 compounds, 0.44% hits; AID 2322, 2010; in the data active means inhibition above about 20%
Target sequence (Q9BYT3 whole entry, looked up): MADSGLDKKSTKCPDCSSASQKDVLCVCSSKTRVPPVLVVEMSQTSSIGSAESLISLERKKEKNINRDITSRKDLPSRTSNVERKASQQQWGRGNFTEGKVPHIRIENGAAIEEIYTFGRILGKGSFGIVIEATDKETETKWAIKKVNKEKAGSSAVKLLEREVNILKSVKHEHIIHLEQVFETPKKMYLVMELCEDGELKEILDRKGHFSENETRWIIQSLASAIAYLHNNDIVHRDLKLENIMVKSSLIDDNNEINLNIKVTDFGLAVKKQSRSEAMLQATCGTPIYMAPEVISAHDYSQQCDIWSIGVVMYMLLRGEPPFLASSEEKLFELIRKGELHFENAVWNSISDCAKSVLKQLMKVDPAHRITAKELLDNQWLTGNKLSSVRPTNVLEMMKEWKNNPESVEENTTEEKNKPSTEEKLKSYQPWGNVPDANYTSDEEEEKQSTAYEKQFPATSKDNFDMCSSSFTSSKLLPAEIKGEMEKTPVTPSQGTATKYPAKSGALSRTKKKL
* = called active by the depositor; ? = inconclusive; · = no result shown.

SMILES | PD-1 reversal | NOMO-1 viab | STK33 kin inh
C[C@H](CO)N1C[C@H](C)[C@H](CN(C)Cc2ccccc2)Oc2ccc(NC(=O)Nc3cccc4ccccc34)cc2C1=O | -0.8 | 14.8 | -1.9
C[C@@H]1CN([C@@H](C)CO)C(=O)c2cc(NS(=O)(=O)c3ccc(Cl)cc3)ccc2O[C@@H]1CN(C)Cc1ccc(Cl)c(Cl)c1 | -1.2 | 115.5* | ·
COc1ccc(/C=C2\Oc3cc(O)cc(O)c3C2=O)cc1O | 0.4 | 8.2 | 31.4*
C[C@H]1CN([C@@H](C)CO)C(=O)Cc2cc(NC(=O)Nc3cccc4ccccc34)ccc2O[C@H]1CN(C)Cc1ccc(C(=O)Nc2ccccc2N)cc1 | -1.2 | 105.2* | ·
C[C@H](CO)N1C[C@H](C)[C@H](CN(C)Cc2ccc(C(F)(F)F)cc2)Oc2ccc(NC(=O)Nc3ccc4c(c3)OCO4)cc2CC1=O | · | 103.9* | ·
CCN(CC)c1cc(-c2cccs2)nc(SCC(=O)c2cccs2)c1C#N | -1.9 | 122.1* | ·
C[C@@H]1CN([C@@H](C)CO)C(=O)c2cc(NC(=O)Nc3cccc4ccccc34)ccc2O[C@H]1CN(C)Cc1ccc(C(F)(F)F)cc1 | 1.4 | 86.6* | ·
COc1ccc(NC(=O)Nc2ccc3c(c2)CC(=O)N([C@H](C)CO)C[C@@H](C)[C@@H](CN(C)Cc2ccc(Oc4ccccc4)cc2)O3)cc1 | -4.8 | ? | 4.7
Cc1ccc(-n2ncc(C(=O)NCc3ccccn3)c2NC(=O)c2ccco2)cc1C | 1.0 | -8.3 | 12.1
CC(=O)Nc1ccc(Br)cc1 | 1.9 | -14.6 | ·
C[C@@H]1CN([C@H](C)CO)C(=O)c2cccc(NC(=O)C3CC3)c2O[C@H]1CN(C)Cc1ccc(C(F)(F)F)cc1 | · | 63.8 | ·
C/C=C(\CO)C(=O)O[C@H]1[C@H](O)[C@@H](C(=O)OC)O[C@@H]2C[C@H]3OC(n4cnc5c(N)ncnc54)[C@H](OC)[C@H]3O[C@]21O (stereo partly specified) | 2.8 | 12.1 | -4.6
C[C@H](CO)N1C[C@H](C)[C@H](CN(C)Cc2ccc(Oc3ccccc3)cc2)Oc2ccc(NC(=O)Nc3cccc4ccccc34)cc2CC1=O | -0.6 | 9.6 | -1.6
NC(=O)[C@@H]1[C@H]2C(=O)O[C@H](c3ccccc3)[C@H](c3ccccc3)N2[C@H](c2ccccc2OCCO)[C@@]12C(=O)Nc1ccc(C#CC3=CCCCC3)cc12 | · | · | 14.5
C[C@@H]1CN([C@H](C)CO)C(=O)c2cccc(NC(=O)Nc3ccc(C(F)(F)F)cc3)c2O[C@H]1CN(C)C(=O)Nc1ccccc1 | -2.5 | 93.3* | ·
N#Cc1c(NC(=O)COc2ccc3c(-c4ccccc4)cc(=O)oc3c2)sc2c1CCC2 | · | 95.7* | -2.4
Cc1ccc(S(=O)(=O)Nc2ccc3c(c2)C(=O)N([C@H](C)CO)C[C@H](C)[C@@H](CN(C)Cc2ccc(-c4ccccc4)cc2)O3)cc1 | -1.4 | 53.3 | ·
C[C@H](CO)N1C[C@H](C)[C@@H](CN(C)Cc2ccc(C(F)(F)F)cc2)Oc2ccc(NS(=O)(=O)c3ccccc3)cc2C1=O | -3.8 | 9.6 | ·
N#Cc1cc2c(nc1SCC(=O)Nc1cccc(F)c1)CCCC2 | · | 92.4* | 5.2
Cc1nc(SCC(=O)Nc2cc(C(F)(F)F)ccc2Cl)nc2c1CCCC2 | · | 5.8 | 0.2
Cc1cc(C)cc(NC(=O)CN(c2ccc(Cl)cc2Cl)S(C)(=O)=O)c1 | -0.3 | -1.0 | 1.7
O=C(CSc1nc2ccc([N+](=O)[O-])cc2[nH]1)Nc1ccc(F)cc1 | · | · | -0.7
COC(=O)C1=C(NC(=O)c2ccc(S(=O)(=O)N3CCOCC3)cc2)CCS1 | 2.7 | 30.9 | -1.9
COc1ccc(-c2nnn(CC(=O)Nc3ccc(OC)cc3OC)n2)cc1 | 0.0 | 8.7 | 5.1
Cc1cc(NC(=O)C(=O)NCc2cccnc2)ccc1Br | · | 3.0 | 0.4
SMILES | PD-1 reversal | NOMO-1 viab | STK33 kin inh
CCc1ccc(C(=O)CC2OC(=O)c3c2ccc(OC)c3OC)cc1 (stereo unspecified) | -1.3 | 25.3 | ·
COc1ccc(NC(=O)CSc2cc(C)c3cccc(C)c3n2)cc1 | -6.1 | 105.2* | 1.2
C[C@H]1CN([C@@H](C)CO)C(=O)c2cc(NC(=O)Nc3ccc(C(F)(F)F)cc3)ccc2O[C@@H]1CN(C)C(=O)NC1CCCCC1 | 0.6 | -9.4 | 1.4
C=C(C)C(=O)O[C@H]1[C@H]2C(=C)C(=O)O[C@@H]2C[C@@H](C)/C=C/C(=O)[C@](C)(O)[C@@H]1OC(C)=O | -13.5 | 118.4* | 3.9
OC[C@H]1O[C@@H](Oc2ccc3c(c2)OC[C@H]2c4cc5c(cc4O[C@@H]32)OCO5)[C@H](O)[C@@H](O)[C@@H]1O | 1.6 | 12.8 | 0.2
COc1cc(C2C3=C(CCCC3=O)Nc3[nH]c(=O)[nH]c(=O)c32)cc(OC)c1OC (stereo unspecified) | -0.2 | 21.8 | ·
CC1Oc2ccccc2OC1(O)c1ccc(Br)cc1 (stereo unspecified) | -0.5 | 106.4* | ·
NC(=O)NCCc1ccccc1 | 0.8 | -20.0 | ·
COc1ccc(CN(C)C[C@H]2Oc3c(NC(=O)Nc4ccc(F)cc4)cccc3C(=O)N([C@@H](C)CO)C[C@@H]2C)cc1 | · | 55.8 | ·
Cc1cc(C)c(S(=O)(=O)N(C)CC(=O)Nc2ccc(Cl)cc2Cl)c(C)c1 | 0.7 | 3.6 | 1.7
C[C@@H]1CN([C@@H](C)CO)C(=O)Cc2cc(NC(=O)CCCN(C)C)ccc2O[C@@H]1CN(C)Cc1ccc(Oc2ccccc2)cc1 | · | 20.6 | 5.6
C[C@@H]1CN([C@H](C)CO)C(=O)c2cccc(NC(=O)c3nc4ccccc4s3)c2O[C@@H]1CN(C)S(=O)(=O)c1ccccc1 | · | 11.7 | ·
COCCOC(=O)N1C(=O)[C@@]2(c3ccccc31)[C@H](C(=O)N1CCc3cc(OC)c(OC)cc3C1)[C@H]1C(=O)O[C@H](c3ccccc3)[C@H](c3ccccc3)N1[C@@H]2c1ccccc1OCCO | · | · | 6.8
O=C1Nc2ccccc2-c2nc3ccccc3c(=O)n2-c2c(O)cccc21 | -0.4 | 8.1 | -2.7
COc1ccc(NC(=O)Nc2ccc3c(c2)CC(=O)N([C@@H](C)CO)C[C@H](C)[C@@H](CN(C)Cc2ccc(Oc4ccccc4)cc2)O3)cc1 | -4.0 | 118.6* | 4.0
CCn1c(SCC(=O)Nc2ccc(C(C)=O)cc2)nnc1-c1cc(Br)ccc1O | -1.2 | 21.9 | 1.1
COc1ccc(NC(=O)Nc2cccc3c2O[C@H](CN(C)Cc2ccc(C(F)(F)F)cc2)[C@@H](C)CN([C@@H](C)CO)C3=O)cc1 | 0.0 | 84.8* | ·
O=C(COc1ccc(Cl)cc1Cl)Nc1ccc2oc(-c3ccncc3)nc2c1 | 3.0 | -4.6 | 3.1
COc1ccc(-c2nnc3c4ccccc4c(C)nn23)cc1S(=O)(=O)N1CCOCC1 | -0.9 | 27.0 | -0.3
COC(=O)CC(O)(CCCC(C)(C)O)C(=O)O[C@@H]1C(OC)=C[C@]23CCCN2CCc2cc4c(cc2[C@@H]13)OCO4 (stereo partly specified) | -15.3 | 98.8* | 3.7
